This is a sample that favours compounds with a hit; in the whole collection about 3.5% have one here.
MITF primary = blocks human microphthalmia-associated transcription factor; AlphaScreen MITF homodimerization, bead proximity signal; inhibition, % at 2.6 µM; 650,000 tested, 0.91% active; AID 1259374; in the data active means inhibition above about 50%;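 further: 0% = vehicle wells with protein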
FBW7 act = activators of human E3 ligase FBW7. AlphaScreen FBW7–phospho-cyclin E peptide binding, activator screen. normalized activity (activation), % at 26.1 µM. 650,000 tested, 0.13% active. AID 1259310; in the data active means normalized activity above about 1.9%;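 further: purified mutant Fbw7 with reduced substrate affinity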
Target sequence (Q969H0 whole entry, looked up): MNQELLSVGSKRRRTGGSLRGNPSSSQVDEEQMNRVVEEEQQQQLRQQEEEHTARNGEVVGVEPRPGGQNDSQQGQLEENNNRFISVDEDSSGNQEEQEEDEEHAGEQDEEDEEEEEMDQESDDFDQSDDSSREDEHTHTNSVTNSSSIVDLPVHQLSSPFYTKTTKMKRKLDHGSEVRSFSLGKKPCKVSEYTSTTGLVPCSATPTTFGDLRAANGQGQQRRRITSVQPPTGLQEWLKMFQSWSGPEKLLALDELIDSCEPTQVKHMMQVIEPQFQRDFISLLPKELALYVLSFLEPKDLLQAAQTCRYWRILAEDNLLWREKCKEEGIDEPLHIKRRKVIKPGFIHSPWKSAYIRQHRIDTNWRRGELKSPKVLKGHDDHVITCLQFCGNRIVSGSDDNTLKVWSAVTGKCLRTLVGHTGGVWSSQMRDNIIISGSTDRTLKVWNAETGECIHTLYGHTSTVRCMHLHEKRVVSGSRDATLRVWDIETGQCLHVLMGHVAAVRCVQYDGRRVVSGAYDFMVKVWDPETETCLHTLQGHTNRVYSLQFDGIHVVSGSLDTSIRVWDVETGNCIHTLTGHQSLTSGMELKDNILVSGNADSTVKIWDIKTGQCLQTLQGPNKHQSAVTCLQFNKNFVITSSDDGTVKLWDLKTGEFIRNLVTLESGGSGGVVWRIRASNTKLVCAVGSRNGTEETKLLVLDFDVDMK
TEAD-YAP inh = TEAD-YAP interaction inhibition | AID 1259422 | inhibition, % at 9.12 µM | 640,000 tested, 1.4% active | HEK-TIYL cells, TEAD-Gal4/YAP UAS-luciferase luminescence; in the data active means inhibition above about 32%;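 further: 0% = median of test compound wells and 100% = reference inhibitor wells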
GPR151 ag = activators of human GPR151; PathHunter beta-arrestin GPR151 cells, luminescence; 650,000 tested, 1% active; Q8TDV0; AID 1508602; activation, % at 11.2 µM; in the data active means activation above about 4.9%;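 further: 0% = median of compound wells and 100% = cells with positive control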
GPR151 confirm = confirmation of human GPR151 activators; GPR151 PathHunter beta-arrestin cells, luminescence, 90 min; % of EA-reagent control over plate median; 6,700 tested, under 10 active; activation, % at 11.2 µM; shares compounds with GPR151 ag;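 active means mean percent activation across replicates above the confirmation screen cutoff of 4.91%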
GPR119 counter = counter-screen for GPR151 activators: effect on human GPR119; shares compounds with GPR151 ag; GPR119 PathHunter beta-arrestin cells, luminescence, 90 min; 0 = compound-well median, 100 = enzyme-acceptor control; activation, % at 11.2 µM; 6,700 tested, 0.3% active;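 active means mean percent activation in the counterscreen above 29.09%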;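 further: counterscreen on off-target GPR119 to flag nonselective hits from the GPR151 activator screen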
An asterisk follows results filed as active; . = no result shown.

SMILES	MITF primary	FBW7 act	TEAD-YAP inh	GPR151 ag	GPR151 confirm	GPR119 counter
COc1ccc(CCn2c(=S)[nH]c3ccsc3c2=O)cc1OC	6	1	-2	5.4*	2	12
O=C(CSc1nc2ccccc2n1S(=O)(=O)c1ccccc1)NCCc1ccccc1	-8	0	-9	1	.	.
CC(=O)c1cccc(NC(=O)c2cnn3c(C(F)(F)F)cc(-c4ccco4)nc23)c1	-9	0	4	5.1*	1	1
COc1cc(OC)cc(C(=O)NNC(=O)Nc2ccc(Cl)c(Cl)c2)c1	11	0	6	-2	.	.
O=C(Cn1c(=O)oc2cc(S(=O)(=O)N3CCc4ccccc43)ccc21)NC1CCCC1	-7	0	9	7.5*	1	-6
CCN(CC)c1ccc(NC(=O)/C=C\C(=O)O)cc1	34	0	11	16*	-1	-7
COc1ccc(OC)c(S(=O)(=O)Nc2cc3c(C(C)=O)c(C)oc3c3ccccc23)c1	-6	0	-3	5.7*	0	-6
CC(C)N(CCNc1nc(N2CCC(N3CCOCC3)CC2)nc2c1ncn2C1CCCCC1)C(C)C	10	0	3	14*	1	6
CCOC(=O)C1=C(C)NC2=C(C(=O)CC(c3ccc(Cl)cc3)C2)C1c1cccc(OC)c1OC (stereo unspecified)	6	1	7	21*	-1	-8
Cc1cc(C)c(C(=O)/C=C/c2ccncc2)c(=O)[nH]1	-13	0	32	0	.	.
CCSc1ccccc1C(=O)NC(C)c1ccccc1 (stereo unspecified)	2	0	-5	5.5*	0	3
CCOc1cc(N2CCN(C(=O)c3ccc(OC)c(OC)c3)CC2)nc(C)n1	6	0	2	1	.	.
CCOc1ccccc1-n1c(=S)sc2c(=O)n(-c3ccccc3F)c(SCC(=O)NCc3ccco3)nc21	19	0	-1	-1	.	.
O=C(Cc1ccc2c(c1)OCO2)Nc1cc(Nc2ccccc2-c2nn[nH]n2)c(C(F)(F)F)cn1	10	1	5	-1	.	.
Cc1cc(-c2ccccc2)n(-c2cc(Nc3ccccc3)ncn2)n1	5	0	0	5.1*	1	6
O=C(/C=C/c1ccccc1Cl)Oc1ccc2c(c1)oc(=O)c1ccccc12	4	0	0	-1	.	.
CCN1CCCC1CNS(=O)(=O)c1ccc(C(=O)Nc2ccccc2)cc1 (stereo unspecified)	6	0	-2	10*	0	7
CC(=O)c1cccc(S(=O)(=O)NCC(c2ccco2)N2CCCCC2)c1 (stereo unspecified)	-11	0	10	7.0*	0	0
CC(C)(C)c1nnc(NC(=O)c2ccc([N+](=O)[O-])cc2)s1	13	1	-2	0	.	.
CCCCn1c(O)c(Nc2ccc3c(c2)=NC(=O)N=3)c2ccccc21	1	0	2	6.8*	1	11
Cc1cc(OCCNCCN)ccc1C(C)C	-7	0	4	-1	.	.
CCOc1ccc(NC(=O)Nc2cccc(OC)c2)c([N+](=O)[O-])c1	1	0	-13	10*	0	0
O=C1OC(c2ccccc2Cl)=N/C1=C\C=C\c1ccccc1	2	0	2	1	.	.
CCOC(=O)c1ccsc1NC(=O)c1ccccc1OC	-11	0	-1	0	.	.
CCc1ccc(CNCc2cc(NC(=O)c3ccccn3)cc(C(=O)N(C)C)c2)cc1	-5	0	2	10*	1	10
SMILES	MITF primary	FBW7 act	TEAD-YAP inh	GPR151 ag	GPR151 confirm	GPR119 counter
COCCOC(=O)c1c(N)sc(C(N)=O)c1C	-4	0	3	8.5*	0	-3
Cc1cnc(-c2ccc(C(=O)N3CCN(C)CC3)cc2)nc1NCCCN1CCCC1=O	-4	0	5	-1	.	.
CCOC(=O)N1CCN(c2c(NC3CCC(C)CC3)c(=O)c2=O)CC1 (stereo unspecified)	1	0	-3	5.0*	0	9
Cc1cc(NC(=O)CCS(=O)(=O)c2cccc3nsnc23)no1	-4	0	-2	0	.	.
OCCNc1nc(NC2CCCC2)nc2c1cnn2-c1ccc(F)cc1	2	0	-8	2	.	.
CCOc1cc(/C=C/c2[nH]c(=O)[nH]c(=O)c2[N+](=O)[O-])ccc1O	3	0	1	6.5*	0	-5
O=C(NC1c2ccccc2Oc2ccccc21)c1cnccn1	16	0	8	-1	.	.
CN(C)c1ncnc2c1C(c1ccc([N+](=O)[O-])cc1)c1c(ncnc1N(C)C)O2	8	0	-7	6.2*	0	-6
NC(=O)COC(=O)/C=C/c1ccc(Cl)cc1	3	0	3	5.6*	0	0
Cc1nonc1NC(=O)CSc1nc(Cc2ccccc2)nc2ccccc12	-8	0	0	10*	0	3
CC(=O)c1c(C)[nH]c(C(=O)N2CCN(c3ccc(F)cc3)CC2)c1C	-1	0	-3	0	.	.
COc1ccc2cc3c(N)c(C(=O)Nc4ccc(OC)c(OC)c4)sc3nc2c1	8	0	-1	1	.	.
Cc1ccc(N(Cc2ccc(C(=O)NC(C)c3ccccc3)cc2)S(C)(=O)=O)cc1C (stereo unspecified)	4	0	11	5.5*	-1	2
CCCOC(=O)c1c(N)sc2c1CCC(C)C2 (stereo unspecified)	1	0	-9	1	.	.
CNC(=S)NNC(=O)c1ccc(O)cc1	-2	0	-2	-1	.	.
COC(=O)C(C)CN1CCc2ccccc2C1 (stereo unspecified)	47	1	-1	-1	.	.
CC(C)(C)C(=O)Nc1nnc(SCC(N)=O)s1	5	0	-7	5.2*	-2	-2
COc1cc(OC)cc(C(=O)N2CCN(Cc3cccc(Br)c3)CC2)c1	41	0	5	-2	.	.
COC(=O)c1c(C)oc2ccc(N(C(=O)Oc3ccccc3)S(=O)(=O)c3cccc([N+](=O)[O-])c3)cc12	14	0	-2	0	.	.
